Results on 22 compounds are retold here after PubChem BioAssay (NCATS).

Each structure is given as a SMILES string. “And” between values parts separate entries of the source, which are not always exact repeats. Identical values can stand only once. Results filed as inconclusive are left out. A number with no mark means an inactive call. The source made the active and inactive calls. Calls follow the shape of the dose curve; as a rule, active = well fitted cell-killing curve with a large enough effect; inconclusive = small, poorly fitted or top-dose-only effect; inactive = flat fitted curve, though single readings scatter.
Potency is read from the fitted curve at half-maximal effect.

This assay can be described thus: qHTS of pediatric cancer cell lines to identify multiple opportunities for drug repurposing: Primary screen for BT-12 cells (AID 1347101). Also: nearly all actives have a fitted effect of over 25% in size.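 As to activity change, negative = cytotoxic: plate controls were DMSO for no effect and bortezomib positive control for full effect.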 The settings on record: BT-12 viability, CellTiter-Glo luminescence, 48 h; series mostly up to 57.3 µM; activity change, negative = cytotoxic: at the top concentration. The procedure, abridged: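 Cells (500-1,000/well) rested 5 h, then received compounds for 48 h; metabolically active cells were measured by CellTiter-Glo luminescence. Final concentrations spanned up to 46 µM (MIPE, 11-point) or 0.59 nM-46 µM (NPC, 8-point) in primary screens, 11-point in follow-ups.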
(In qHTS, concentration-response curves come from the screen itself.)
As to `O=S(=O)(O)CCS`, the Potency entry was “inactive”.
For the compound `CC(=O)Oc1ccccc1C(=O)Nc1ncc([N+](=O)[O-])s1`, the Potency was 39.5 µM (active) and 21.9 µM (active).
Regarding `CCC(C)(C)c1ccc(CC(C)CN2C[C@@H](C)O[C@@H](C)C2)cc1` (some centres not stated), the Potency result is “inactive”.
With `COc1cc2c(Nc3ccc(Br)cc3F)ncnc2cc1OCC1CCN(C)CC1`, the “activity change, negative = cytotoxic” value is 11.4%.
In the case of `CC(C)(Sc1cc(C(C)(C)C)c(O)c(C(C)(C)C)c1)Sc1cc(C(C)(C)C)c(O)c(C(C)(C)C)c1`, the Potency entry is “inactive”.
Still for that read-out and setting: the entry for `COc1ccc2c(c1)c(CC(=O)OCC(=O)O)c(C)n2C(=O)c1ccc(Cl)cc1` is “inactive”; for `Cc1ccnc2c1NC(=O)c1cccnc1N2C1CC1` it is “inactive”.
Consider `CCC(=O)O[C@]1(C(=O)SCF)[C@H](C)C[C@H]2[C@@H]3C[C@H](F)C4=CC(=O)C=C[C@]4(C)[C@@]3(F)[C@@H](O)C[C@@]21C`, for which the Potency entry was “inactive”.
On the same count and under the same terms, the figure for `CC[C@H](C)C(=O)O[C@H]1C[C@@H](C)C=C2C=C[C@H](C)[C@H](CC[C@@H]3C[C@@H](O)CC(=O)O3)[C@H]21` is 1.23 µM (active) and 3.43 µM (active).
Consider `C[C@@H](CN1CC(=O)NC(=O)C1)N1CC(=O)NC(=O)C1`, for which the “activity change, negative = cytotoxic” value is -5.31%.
On to `O[C@@H](CNC[C@H](O)[C@H]1CCc2cc(F)ccc2O1)[C@@H]1CCc2cc(F)ccc2O1`, for which the Potency is 27.3 µM (active).
Consider `CCOC(=O)[C@H](CCc1ccccc1)N[C@H]1CCc2ccccc2N(CC(=O)O)C1=O`, for which the Potency is 27.3 µM (active).
`NC(=O)c1cccc(N)c1`: the “activity change, negative = cytotoxic” value was 12.2%.
On the same count and under the same terms, the figure for `O=c1cc(O)c(Cl)c[nH]1` is 7.81%.
On to `COc1cnc(NS(=O)(=O)c2ccc(N)cc2)nc1`, for which the Potency result is “inactive”.
Turning to `O=C(O)C1CCCN(CCC=C(c2ccccc2)c2ccccc2)C1` (configuration not stated), the “activity change, negative = cytotoxic” value was 2.8%.
With `CN(Cc1cc(Br)cc(Br)c1N)C1CCCCC1`, the Potency result was “inactive”.
On to `OCc1ccc(-c2nn(Cc3ccccc3)c3ccccc23)o1`, for which the “activity change, negative = cytotoxic” value was -20.9%.
On to `CC(C)NCC(O)c1ccc(NS(C)(=O)=O)cc1` (configuration not stated), for which the “activity change, negative = cytotoxic” value is 8.16%.
With `N[C@@H](Cc1ccc(O)c(O)c1)C(=O)O`, the “activity change, negative = cytotoxic” value was 10.7%.
`CCCCS(=N)(=O)CCC(N)C(=O)O` (configuration not stated): the “activity change, negative = cytotoxic” value is 4%.
For `CCCc1nc(C)c2c(=O)[nH]c(-c3cc(S(=O)(=O)N4CCN(CC)CC4)ccc3OCC)nn12`, the Potency was 12.2 µM (active).
